An excerpt weighted towards active compounds, which were near 7.3% of everything screened.
NPC1_promoter_act: qHTS Assay for NPC1 Promoter Activators; Huh7 NPC1 promoter luciferase reporter, 24 h; Potency, µM (highest dose often 9.22 µM), inactives show at the highest dose activation, hits mostly activators; 320,000 tested, 2.4% active; AID 485313, 2010; further: % of control where 0% means no effect; nearly all actives have a fitted effect of over 60% in size
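Stable NPC1-promoter luciferase Huh7 line; cpd (DMSO) 24 h, 37 °C, 5% CO2; Amplite luciferase reagent 10 min RT; luminescence readout. qHTS format.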
FLuc_modulator: qHTS profiling assay for firefly luciferase inhibitor/activator using purifed enzyme and Km concentrations of substrates (counterscreen for miR-21 project). Luciferin 4-monooxygenase (Photinus pyralis), P08659. purified FLuc, Km substrates, luminescence inhibition. Potency, µM (highest dose often 57.5 µM), for the others: at the highest dose activity change, negative = inhibition, most hits filed as inhibitors. 360,000 tested, 6.9% active. AID 588342, 2011;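 further: plate controls were vehicle for no effect and reference inhibitor for full effect; nearly all actives have a fitted effect of over 55% in size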
Target sequence (P08659 whole entry, looked up): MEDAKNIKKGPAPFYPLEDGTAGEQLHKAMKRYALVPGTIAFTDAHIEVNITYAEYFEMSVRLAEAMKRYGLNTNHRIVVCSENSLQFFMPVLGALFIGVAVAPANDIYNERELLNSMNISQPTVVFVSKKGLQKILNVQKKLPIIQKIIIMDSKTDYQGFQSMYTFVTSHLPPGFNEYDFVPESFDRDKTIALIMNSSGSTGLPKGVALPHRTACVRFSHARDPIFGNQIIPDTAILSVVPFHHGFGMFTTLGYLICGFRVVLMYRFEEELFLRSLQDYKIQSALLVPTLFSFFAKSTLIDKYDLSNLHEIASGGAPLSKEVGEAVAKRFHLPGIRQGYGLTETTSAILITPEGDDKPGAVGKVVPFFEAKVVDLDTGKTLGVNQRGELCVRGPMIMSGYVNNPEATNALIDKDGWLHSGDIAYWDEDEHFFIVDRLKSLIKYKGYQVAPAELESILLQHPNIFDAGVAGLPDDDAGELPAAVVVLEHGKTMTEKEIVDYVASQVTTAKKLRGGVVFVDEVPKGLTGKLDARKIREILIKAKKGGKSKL
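Purified P. pyralis luciferase, 10 nM final, with Km-level 10 uM D-luciferin and 10 uM ATP in 50 mM Tris acetate pH 7.5, 10 mM Mg acetate, 0.01% Tween-20, 0.05% BSA; 6-point qHTS titration about 60 µM downward; luminescence read.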
Luc_counter: Counterscreen for Luciferase (Kinase-Glo TM) Inhibition; Luciferin 4-monooxygenase (Photuris pensylvanica), Q27757; Kinase-Glo luciferase, ATP luminescence, 8 min; Potency, µM (top dose mostly 38.3 µM), without a hit: at the highest dose activity change, negative = inhibition, hits mostly inhibitors; 200,000 tested, 0.28% active; further: on the % scale 0 is the no-effect control and ±100 the full control effect; nearly all actives have a fitted effect of over 60% in size
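Compounds were added to a substrate mix at pH 7.2 (50 mM imidazole, 10 uM ATP, within the enzyme's linear range), followed by Kinase-Glo detection reagent; luminescence was measured after 8 minutes at ambient temperature.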
Rab9_prom_act: qHTS Assay for Rab9 Promoter Activators. AID 485297, 2010. 320,000 tested, 2.8% active. Potency, µM (doses to about 9.22 µM), without a hit: top-dose activation, negative = inhibition, usual class: activators. Huh7 Rab9 promoter-luciferase reporter, luminescence, 24 h; further: % of control where 0% means no effect; nearly all actives have a fitted effect of over 60% in size
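Promoter activation is measured as luciferase luminescence in Huh7 cells stably transfected with a Rab9 promoter–luciferase construct, following 24 h compound exposure at 37 °C and 10 min reagent incubation at ambient temperature.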
SMN2_splice_up: qHTS Assay for Enhancers of SMN2 Splice Variant Expression | HEK293 SMN2-luciferase splicing reporter, luminescence, 30-36 h | Potency, µM (top dose mostly 46.1 µM), for the others: at the top dose activity change, positive = activation, hits mostly activators | 210,000 tested, 2.8% active; further: % of control where 0% means no effect; nearly all actives have a fitted effect of over 55% in size
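qHTS luciferase splicing reporter: luminescence rises when SMN2 exon 7 is included in transfected HEK293 cells. Compound exposure lasted 30-36 h at 37C, with 4.5 mM final sodium butyrate as control, followed by a ONE-Glo read.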
* marks the source's active call; other numbers are inactive results; ? = inconclusive; . = not tested or not shown; [ ] = remark or other dose. The call rests on the fitted dose curve; in most records, active means well fitted curve in the direction sought with a large enough effect; inconclusive means small, poorly fitted or top-dose-only effect, or another doubt; inactive means no such curve, though single readings can be large; an effect the other way counts as inactive or inconclusive. Potency means the concentration at half of the fitted maximal effect.

SMILES NPC1_promoter_act FLuc_modulator Luc_counter Rab9_prom_act SMN2_splice_up
O=Cc1ccc(OCc2cccc(C(F)(F)F)c2)cc1O 0.9% ? -3.5% 5.8% 23.7%
CCOC(=O)c1cc(-c2ccc(C)cc2)n(CC(=O)NC2CCCCCC2)c1C . 2.3% . . -1.1%
COc1cc(-c2noc(C)c2C#CC2(N)CCCCC2)cc(OC)c1OC 1.1% 1.4% . 4.2% .
COc1ccc(CCNC(=O)Cn2nnc(-c3ccc(N(C)C)cc3)n2)cc1OC -0.2% 16.9µM* -0.5% -0.4% -57.3%
N=C1/C(=C\c2ccc(OC(=O)c3ccco3)cc2)C(=O)N=C2SC=NN12 -1.8% 15.1µM* 11.8% 1.4% ?
CC(=O)Nc1ccc2nc(-c3cccs3)[nH]c2c1 ? 12µM* -13.4% 2.51µM* ?
O=C(NC1CCCCCCC1)c1ccc2c(c1)OCO2 0.794µM* 3.01µM* -8.7% 0.398µM* 5.01µM*
CCOc1ccc(NC(=O)Nc2cccs2)cc1 0.891µM* 1.51µM* -22.1% 1.41µM* 11.2µM*
O=C(O)c1cc(-c2ccc(Br)s2)nc2ccccc12 17.7% 8.49µM* . 26.1% .
CCN(CC)C(=O)CSc1nc(N)c(C(=O)Nc2ccc(OC)cc2)s1 0.6% 23.9µM* -3.5% -2.3% -22.9%
Cc1cc(C)n2[nH]c(=O)c(N=Nc3ccccc3)c2n1 4.3% -3.7% -5.3% -3.0% -1.0%
Cc1ccccc1C(=O)Nc1nnc2n1CCS2 . -4.3% . . .
Cc1cccc(N2CCN(C(=O)c3cnn(-c4ccc(F)cc4F)c3C3CCN(C(=O)OC(C)(C)C)CC3)CC2)c1C . -0.8% . . .
COC(=O)c1ccccc1NC(=O)Cn1c(=O)n(CCCC(=O)NCc2ccccc2OC)c(=O)c2ccccc21 . 2.4% . . 3.2%
COc1cc(C=C(c2nc3ccccc3s2)c2nc3ccccc3s2)ccc1O -1.3% ? 0.5% -4.6% -13.1%
N/C(=N\OC(=O)N1CCOCC1)c1ccccc1 24.3% 16.9µM* ? 26.8% -74.8%
CC(=O)N[C@@H](CSC(=O)[C@]1([C@@H](O)C(C)C)NC(=O)[C@H](C)[C@@H]1O)C(=O)O . . -1.4%[39.9_µM] . .
Cc1cccc(-n2ncc3c(N4CCOCC4)ncnc32)c1 0.355µM* 0.536µM* ? 0.355µM* -67.7%
Cc1oc2c(C)c3oc(=O)c(CC(=O)N4CCCCC4)c(C)c3cc2c1C . -12.3% . . -0.3%
Cc1ccccc1CNC(=O)c1cnc2sc(N3CCC(C)CC3)nn2c1=O . 2.8% . . .
Cc1cc(C)c2c(N)c(C(=O)NN)sc2n1 0.9% -15.2% . -2.6% .
O=C(c1cccs1)N1CCCc2ccccc21 -2.5% 5.1%[2.3_µM] 4.5% 3.0% 26.4%
Cc1ccc(OCc2cc(C(=O)Nc3ccccc3)oc2C)cc1 22.0% 19µM* -6.9% 17.1% 6.7%
O=C(Cn1cnc2ccccc2c1=O)NCc1ccc2c(c1)OCO2 1.5% -2.7% -3.0% -7.4% -2.0%
CCn1c(NC(=S)Nc2ccccc2)nc2ccccc21 ? 3.38µM* -2.0% ? 25.5%
CCOc1ccc(Nc2nc(Cc3nnc(SCC(N)=O)o3)cs2)cc1 -1.5% 15.1µM* -0.5% -1.1% -12.5%
CCn1c(=S)[nH]c2sc3c(c2c1=O)CCCC3 -2.9% ? . -3.2% .

Screening results (PubChem BioAssay)
